Data reported in PubChem BioAssay (NCI).
Compounds without any hit were thinned out: in the full panel of roughly 83,000, 20% have a hit.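 Testing used 96-well plates and a 48-hour single-concentration exposure. Example: -40 means 40% of the starting cells died.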 The source made the active and inactive calls. How the source made its calls: active means growth percent below 10; inactive means the rest.

How the values were obtained:
Assay in all cases: NCI-60 one-dose screen, 48 h (100 = growth as untreated, 0 = no growth, -100 = all killed)
NCI-H23 lung = settings: 10 µM unless noted
NCI-H226 lung = settings: 10 µM unless noted
NCI-H322M lung = settings: 10 µM unless noted
HOP-62 NSCLC = settings: 10 µM unless noted
NCI-H460 lung = settings: 10 µM unless noted
HOP-92 NSCLC = settings: 10 µM unless noted
NCI-H522 lung = settings: 10 µM unless noted
A549/ATCC NSCLC = settings: 10 µM unless noted
786-0 renal = settings: 10 µM unless noted
COLO 205 colon = settings: 10 µM unless noted
DU-145 prostate = settings: 10 µM unless noted
K-562 leukemia = settings: 10 µM unless noted
MALME-3M melanoma = settings: 10 µM unless noted
MDA-MB-231 breast = settings: 10 µM unless noted
RXF 393 renal = settings: 10 µM unless noted
SF-268 CNS = settings: 10 µM unless noted
SF-295 CNS = settings: 10 µM unless noted
SF-539 CNS = settings: 10 µM unless noted
UACC-257 melanoma = settings: 10 µM
M14 melanoma = settings: 10 µM unless noted

Measured: growth

CCOc1c(C#N)c(Nc2ccc(S(N)(=O)=O)cc2)c(C#N)c2nnc(C)n12
inactive: NCI-H23 lung 93.5% | NCI-H226 lung 105% | NCI-H322M lung 100% | HOP-62 NSCLC 104% | NCI-H460 lung 111% | HOP-92 NSCLC 98% | NCI-H522 lung 95.3% | A549/ATCC NSCLC 104% | 786-0 renal 110% | COLO 205 colon 105% | DU-145 prostate 109% | K-562 leukemia 110% | MALME-3M melanoma 99.1% | MDA-MB-231 breast 90.6% | RXF 393 renal 132% | SF-268 CNS 99% | SF-295 CNS 105% | SF-539 CNS 97.2% | UACC-257 melanoma 104% | M14 melanoma 100%

Oc1ccc(CSc2nnc(-c3ccc(Cl)cc3)o2)c2cccnc12
active: NCI-H460 lung 5.72% | SF-295 CNS 5.94% | M14 melanoma 9.55%
inactive: NCI-H23 lung 27.6% | NCI-H226 lung 60.2% | NCI-H322M lung 26.1% | HOP-62 NSCLC 21.5% | HOP-92 NSCLC 21.8% | NCI-H522 lung 32% | A549/ATCC NSCLC 19.6% | 786-0 renal 27.9% | COLO 205 colon 97.4% | DU-145 prostate 31.8% | K-562 leukemia 16.2% | MALME-3M melanoma 36.8% | MDA-MB-231 breast 52.1% | RXF 393 renal 52.2% | SF-268 CNS 24.2% | SF-539 CNS 17% | UACC-257 melanoma 18.8%

O=[N+]([O-])c1ccc(-c2nnc(SCc3ccc(O)c4ncccc34)o2)cc1
inactive: NCI-H23 lung 21.5% | NCI-H226 lung 36.2% | NCI-H322M lung 40.7% | HOP-62 NSCLC 21.5% | NCI-H522 lung 17.2% | A549/ATCC NSCLC 25.8% | 786-0 renal 33% | COLO 205 colon 49.9% | DU-145 prostate 29.5% | K-562 leukemia 17.6% | MALME-3M melanoma 21.5% | MDA-MB-231 breast 38.1% | RXF 393 renal 14.8% | SF-268 CNS 27.7% | SF-539 CNS 23.5% | UACC-257 melanoma 18.6% | M14 melanoma 27.4%
active: NCI-H460 lung 8.58% | HOP-92 NSCLC -13.4% | SF-295 CNS 9.85%

NC(=O)C(=Cc1ccc(Cl)cc1)C(N)=O
inactive: NCI-H23 lung 74.5% | NCI-H226 lung 65.3% | NCI-H322M lung 79.6% | HOP-62 NSCLC 95.9% | NCI-H460 lung 89% | HOP-92 NSCLC 34.8% | NCI-H522 lung 46.5% | A549/ATCC NSCLC 74.5% | 786-0 renal 70.7% | COLO 205 colon 81.3% | DU-145 prostate 39.7% | K-562 leukemia 31.8% | MALME-3M melanoma 82% | MDA-MB-231 breast 80.3% | RXF 393 renal 62.9% | SF-268 CNS 84.8% | SF-295 CNS 71.9% | SF-539 CNS 55.6% | UACC-257 melanoma 68.3% | M14 melanoma 70.3%

O=C1[C@@H]2Cc3c([nH]c4ccccc34)[C@H](c3c(Cl)cccc3Cl)N2C(=O)CN1C1CCN(Cc2ccccc2)CC1
inactive: NCI-H23 lung 41.7% | NCI-H226 lung 74.9% | NCI-H322M lung 77.7% | HOP-62 NSCLC 81.3% | HOP-92 NSCLC 42.8% | NCI-H522 lung 63.5% | A549/ATCC NSCLC 12.7% | COLO 205 colon 75% | DU-145 prostate 31.6% | MALME-3M melanoma 44.9% | MDA-MB-231 breast 55.4% | RXF 393 renal 55.9% | SF-268 CNS 52.5% | SF-539 CNS 70.3% | UACC-257 melanoma 46.4% | M14 melanoma 23.3%
active: NCI-H460 lung 9.15% | 786-0 renal -26.6% | K-562 leukemia -8.4% | SF-295 CNS -79.4%

COc1cc(/C=N/n2cnc3oc(-c4ccccc4)cc3c2=N)cc(CN2CCOCC2)c1O
active: K-562 leukemia 5.46% | RXF 393 renal -18.4%
inactive: NCI-H23 lung 73% | NCI-H226 lung 62.4% | NCI-H322M lung 97.5% | HOP-62 NSCLC 74.2% | NCI-H460 lung 89.8% | HOP-92 NSCLC 63.3% | NCI-H522 lung 61.1% | A549/ATCC NSCLC 80.1% | 786-0 renal 45.6% | COLO 205 colon 82.4% | DU-145 prostate 89.3% | MALME-3M melanoma 66.4% | MDA-MB-231 breast 51.4% | SF-268 CNS 72.4% | SF-295 CNS 68.1% | SF-539 CNS 60.9% | UACC-257 melanoma 110% | M14 melanoma 73%

CC(=O)Oc1ccc(CCN2C(=O)CSC2=S)cc1
inactive: NCI-H23 lung 101% | NCI-H226 lung 89.4% | NCI-H322M lung 99.8% | HOP-62 NSCLC 111% | NCI-H460 lung 101% | HOP-92 NSCLC 53.7% | NCI-H522 lung 61.7% | A549/ATCC NSCLC 106% | 786-0 renal 79.7% | COLO 205 colon 115% | DU-145 prostate 11% | K-562 leukemia 57.2% | MALME-3M melanoma 83.2% | MDA-MB-231 breast 64.4% | RXF 393 renal 69.8% | SF-268 CNS 92.1% | SF-295 CNS 103% | SF-539 CNS 85.2% | UACC-257 melanoma 95.9% | M14 melanoma 85.7%

CNC(=O)c1c(NC(=O)c2ccc(F)cc2F)sc2c1CCC(=O)C2
active: NCI-H23 lung 5.55% | NCI-H460 lung 1.92% | HOP-92 NSCLC -34% | NCI-H522 lung -10.1% | COLO 205 colon -74% | MALME-3M melanoma -9.54% | MDA-MB-231 breast -16.6% | RXF 393 renal -28.9% | SF-295 CNS -3.76% | SF-539 CNS -28.6% | UACC-257 melanoma -2.26%
inactive: NCI-H226 lung 15.7% | NCI-H322M lung 33.3% | HOP-62 NSCLC 16.3% | A549/ATCC NSCLC 13.1% | 786-0 renal 24% | DU-145 prostate 66.4% | K-562 leukemia 12.7% | SF-268 CNS 20.3% | M14 melanoma 19.3%
